# Results published in PubChem BioAssay (NCATS).
# Inconclusive results are not listed. Activity calls are given as the source filed them. Unless noted, calls follow the shape of the dose curve; as a rule, active = well fitted curve in the direction sought with a large enough effect; inconclusive = small, poorly fitted or top-dose-only effect, or another doubt; inactive = no such curve, though single readings can be large; an effect the other way counts as inactive or inconclusive.
# Experiments:
# [1] = target: Lysosomal acid glucosylceramidase (Homo sapiens) (UniProt P04062); assay: Glucocerebrosidase-p2 (AID 348; in the data active = potency below about 10 µM; also: potency is read from the fitted curve at half-maximal effect); conditions: purified GBA, blue fluorogenic substrate, 40 min
# Lysosomal acid glucosylceramidase (Homo sapiens), sequence (P04062 whole entry, looked up): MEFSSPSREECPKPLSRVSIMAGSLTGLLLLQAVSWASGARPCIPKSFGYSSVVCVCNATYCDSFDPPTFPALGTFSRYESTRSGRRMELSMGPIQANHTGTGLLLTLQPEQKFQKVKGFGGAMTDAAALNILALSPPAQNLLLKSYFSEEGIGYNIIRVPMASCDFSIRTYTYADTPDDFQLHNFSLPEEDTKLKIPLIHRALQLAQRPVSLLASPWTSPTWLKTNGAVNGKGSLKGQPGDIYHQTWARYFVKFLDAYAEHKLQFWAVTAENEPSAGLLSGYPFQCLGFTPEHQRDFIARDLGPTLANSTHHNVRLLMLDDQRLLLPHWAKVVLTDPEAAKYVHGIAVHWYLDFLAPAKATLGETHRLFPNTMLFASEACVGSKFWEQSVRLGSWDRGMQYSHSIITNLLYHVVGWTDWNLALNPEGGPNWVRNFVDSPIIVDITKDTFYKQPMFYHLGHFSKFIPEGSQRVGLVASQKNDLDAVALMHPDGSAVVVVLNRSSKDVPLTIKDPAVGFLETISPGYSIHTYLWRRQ
# In short: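 Compounds titrated from 0.6 nM upwards against 0.2 nM enzyme in pH 5.9 citric acid/KH2PO4, taurocholate, tween-20; blue fluorogenic substrate 80 uM, 40 min room temperature, stopped and read Ex 365/Em 440 for AC50.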
# [2] = AP1 Signaling Pathway (AID 357; active = well fitted curve in either direction with a large enough effect, not every such curve was filed as active;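 also: ME-180 reporter cells stimulated with EGF at its EC50 level; % is scaled to controls: 0 for no effect and ±100 for the full control effect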); conditions: ME-180 AP-1-bla reporter, EGF-induced, beta-lactamase ratio, 5 h; at 7.69 µM (top of the series) unless noted
# In short: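 In this screen, ME-180 cells in Opti-MEM with 0.5% dialyzed FBS received EC50 EGF and compound titrations for 5 h. AP-1 reporter beta-lactamase was detected via CCF4 ratio, giving AC50 for positive and negative modulators.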
# [3] = target: Cytochrome P450 1A2 (Homo sapiens) (UniProt P05177); assay: p450-cyp1a2 (AID 410; calls by dose curve; also: potency is read from the fitted curve at half-maximal effect); conditions: recombinant CYP1A2, luciferin-ME demethylation, luminescence; series mostly up to 57 µM
# Cytochrome P450 1A2 (Homo sapiens), sequence (P05177 whole entry, looked up): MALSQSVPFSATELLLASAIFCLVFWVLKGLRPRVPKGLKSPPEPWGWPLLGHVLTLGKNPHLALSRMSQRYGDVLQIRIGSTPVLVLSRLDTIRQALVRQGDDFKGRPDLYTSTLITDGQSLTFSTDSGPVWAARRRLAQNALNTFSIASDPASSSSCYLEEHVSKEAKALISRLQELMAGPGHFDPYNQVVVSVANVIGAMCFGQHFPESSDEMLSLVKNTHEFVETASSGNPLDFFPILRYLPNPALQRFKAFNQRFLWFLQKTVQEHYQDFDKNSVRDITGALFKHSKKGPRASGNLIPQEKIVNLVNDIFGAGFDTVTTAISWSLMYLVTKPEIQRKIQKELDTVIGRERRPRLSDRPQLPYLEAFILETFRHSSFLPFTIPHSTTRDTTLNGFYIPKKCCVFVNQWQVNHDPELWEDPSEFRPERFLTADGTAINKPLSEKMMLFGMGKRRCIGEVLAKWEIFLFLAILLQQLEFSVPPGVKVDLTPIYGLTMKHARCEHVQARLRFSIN
# In short: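 20nM CYP1A2 with 100uM Luciferin-ME (at Km) in 100mM KPO4; compound preincubated 10 min, NADPH regeneration added, 60 min at room temperature. Luciferin quantified by luminescence after detection reagent; normalized to 57 uM furafylline.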
# [4] = NFAT Signaling Pathway (AID 444; active = well fitted curve in either direction with a large enough effect, not every such curve was filed as active;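 also: carbachol stimulus at about its EC50 of 1 µM final; % is scaled to controls: 0 for no effect and ±100 for the full control effect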); conditions: Jurkat NFAT-bla M1, carbachol, beta-lactamase ratio, 5 h; at 7.69 µM (top of the series) unless noted
# In short: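 Jurkat cells carrying an NFAT-driven β-lactamase reporter and co-transfected muscarinic M1 receptor were treated with compound plus carbachol (1 uM final, an EC50 level) for 5 h at 37 °C. CCF4 loading followed for 1 h at RT; 460/530 nm ratio gave %activity.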
# [5] = Stat Signaling Pathway (AID 446; active = well fitted curve in either direction with a large enough effect, not every such curve was filed as active;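 also: ME-180 cervical cancer cells given 40 pM IL-6 alongside compound; SIE-controlled beta-lactamase reporter measured as 460/530 nm FRET emission ratio; % is scaled to controls: 0 for no effect and ±100 for the full control effect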); conditions: ME-180 SIE beta-lactamase reporter, IL-6 stimulated, 5 h; at 7.69 µM (top of the series) unless noted
# In short: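 Screening format detects activators and inhibitors alike: ME-180 SIE-bla cells stimulated at 40 pM IL-6 for 5 hrs with compound, then dual-emission beta-lactamase read at 405 nm excitation.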
# [6] = target: Glucocorticoid receptor (Homo sapiens) (UniProt P04150); assay: GR-GFP Redistribution (AID 450;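 active = compounds whose dose series gives a full or clear partial fitted curve of increased nuclear translocation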; also: potency is read from the fitted curve at half-maximal effect); conditions: U2OS GR-GFP nuclear translocation, laser cytometry, 2 h
# Glucocorticoid receptor (Homo sapiens), sequence (P04150 whole entry, looked up, the tested form may be a part): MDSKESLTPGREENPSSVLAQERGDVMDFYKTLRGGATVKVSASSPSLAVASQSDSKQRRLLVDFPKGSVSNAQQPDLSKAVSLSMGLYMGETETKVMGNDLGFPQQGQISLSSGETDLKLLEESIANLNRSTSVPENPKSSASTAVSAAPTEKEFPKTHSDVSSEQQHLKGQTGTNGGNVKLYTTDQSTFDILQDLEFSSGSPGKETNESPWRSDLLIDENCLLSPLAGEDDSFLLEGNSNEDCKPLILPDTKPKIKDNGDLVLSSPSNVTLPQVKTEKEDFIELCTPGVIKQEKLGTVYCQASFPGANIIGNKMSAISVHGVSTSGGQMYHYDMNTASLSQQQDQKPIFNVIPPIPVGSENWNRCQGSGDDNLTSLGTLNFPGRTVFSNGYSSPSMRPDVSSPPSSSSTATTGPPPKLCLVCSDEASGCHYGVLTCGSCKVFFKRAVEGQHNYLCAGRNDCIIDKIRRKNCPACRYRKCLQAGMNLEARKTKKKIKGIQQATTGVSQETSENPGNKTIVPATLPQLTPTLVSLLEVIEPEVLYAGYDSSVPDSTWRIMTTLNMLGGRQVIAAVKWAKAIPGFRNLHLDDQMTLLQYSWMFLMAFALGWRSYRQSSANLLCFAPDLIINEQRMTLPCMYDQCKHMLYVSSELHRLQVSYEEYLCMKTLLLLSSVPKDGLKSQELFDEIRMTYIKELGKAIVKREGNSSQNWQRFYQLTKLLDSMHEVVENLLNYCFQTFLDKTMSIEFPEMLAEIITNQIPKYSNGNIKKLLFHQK
# [7] = target: Glucocorticoid receptor (Homo sapiens) (UniProt P04150); assay: GR-EFC Redistribution (AID 451; calls by dose curve; also: potency is read from the fitted curve at half-maximal effect); conditions: CHO-K1 GR-EFC translocation, beta-gal luminescence, 2 h
# In short: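 CHO-K1 cells stably expressing nuclear-localized β-gal enzyme acceptor and GR fused C-terminally to the enzyme donor fragment; ligand-driven nuclear translocation restores β-gal by complementation. Compounds titrated up to 46 uM final, 2 h at 37 °C; luminescence read.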
# [8] = target: Mitogen-activated protein kinase 10 (Mus musculus) (UniProt Q61831); assay: JNK3 AlphaScreen Assay (AID 530; active = well fitted curve in either direction with a large enough effect, not every such curve was filed as active;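 also: kinase came from lysate of stimulated human HepG2 cells; signal reports phosphorylation of biotinylated GST-cJun 1-79 at Ser73 with 10 µM ATP; % is scaled to controls: 0 for no effect and ±100 for the full control effect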); conditions: JNK3 lysate, c-Jun phosphorylation; series mostly up to 57.1 µM
# In short: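 Inhibitors reduce antibody binding to phosphorylated biotin-cJun, lowering AlphaScreen luminescence. Lysates from HepG2 cells pre-activated by IL-1beta plus TNF-alpha supplied JNK3; compounds were titrated.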
# [9] = target: Cytochrome P450 3A4 (Homo sapiens) (UniProt P08684); assay: qHTS Assay for Inhibitors and Substrates of Cytochrome P450 3A4 (AID 884); conditions: recombinant CYP3A4, Luciferin-PPXE luminescence; series mostly up to 57.1 µM; also: nearly all actives have a fitted effect of over 50% in size; also: potency is read from the fitted curve at half-maximal effect
# Cytochrome P450 3A4 (Homo sapiens), sequence (P08684 whole entry, looked up): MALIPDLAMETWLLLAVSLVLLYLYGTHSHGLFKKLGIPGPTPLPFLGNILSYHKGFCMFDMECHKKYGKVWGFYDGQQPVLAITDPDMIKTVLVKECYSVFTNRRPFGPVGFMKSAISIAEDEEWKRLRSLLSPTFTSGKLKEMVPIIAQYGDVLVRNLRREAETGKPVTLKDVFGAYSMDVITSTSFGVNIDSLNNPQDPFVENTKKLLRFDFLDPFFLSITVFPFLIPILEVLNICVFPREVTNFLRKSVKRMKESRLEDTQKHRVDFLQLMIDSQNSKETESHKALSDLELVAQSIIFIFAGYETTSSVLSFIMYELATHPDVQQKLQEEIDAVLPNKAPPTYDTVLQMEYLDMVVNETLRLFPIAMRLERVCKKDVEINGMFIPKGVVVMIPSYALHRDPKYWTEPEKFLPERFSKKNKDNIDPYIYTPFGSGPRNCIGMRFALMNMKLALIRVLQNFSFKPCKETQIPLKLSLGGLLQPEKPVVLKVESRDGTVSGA
# In short: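 20 nM human CYP3A4 with 25 uM Luciferin-PPXE (at KM) in 200 mM KPO4, preincubated 10 min with compound; NADPH regeneration started a 60 min RT reaction. Luciferin detected by luminescence, normalized to 57 uM ketoconazole as full inhibition.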
# [10] = target: Cytochrome P450 3A4 (Homo sapiens) (UniProt P08684); assay: qHTS Assay for Activators of Cytochrome P450 3A4 (AID 885); conditions: recombinant CYP3A4, Luciferin-PPXE luminescence, 60 min; series mostly up to 57.1 µM; also: nearly all actives have a fitted effect of over 65% in size
# In short: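 Steps: enzyme/substrate mix dispensed; compound added, 10 min RT; NADPH regeneration solution added, 60 min RT; luciferin detection buffer stops reaction; 20 min later luminescence measured.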
# [11] = Confirmation and Secondary Assay for Modulators of Hemoglobin Beta Chain Splicing at IVS2 705 locus (AID 930); conditions: HeLa EGFP-705 splicing reporter, GFP fluorescence, 48 h; series mostly up to 38.3 µM;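 also: HeLa cells stably expressing the EGFP-705 splicing reporter; GFP fluorescence per well restored by corrected splicing of the IVS2-705 intron in EGFP; % of control where 0% means no effect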
# In short: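 HeLa cells stably carrying EGFP interrupted by mutant beta-globin intron 2 (IVS2-705) treated 2 days at 37C with compound; 500 nM antisense PNA as control. Correct splicing read as total peak GFP intensity per well by laser-scanning cytometry.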
# [12] = qHTS Assay for Lipid Storage Modulators (AID 1519; calls by dose curve); conditions: Drosophila S3 cells, BODIPY lipid droplet/cell ratio, laser cytometry, cells loaded with oleic acid; for activity change, negative = inhibition: at 57.5 µM (top of the series)
# In short: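 Cells seeded at 5,000 per well were treated with compounds over a concentration series and loaded with oleic acid (400 uM, as added). Lipid droplet fluorescence (488 nm excitation, 500-530 nm channel) was read by laser-scanning cytometry and normalized to 20 uM Triacsin C.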
# [13] = target: Rap guanine nucleotide exchange factor 3 (Homo sapiens) (UniProt O95398); assay: Confirmatory qHTS for agonist of cAMP-regulated guanine nucleotide exchange factor 3 (EPAC1) (AID 1645881); conditions: EPAC1 Rap1B BODIPY-GDP exchange fluorescence; series mostly up to 154 µM;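 also: EPAC1 catalysed release of BODIPY-GDP from Rap1B seen as fluorescence loss; 100% = effect of cAMP agonist control; nearly all actives have a fitted effect of over 75% in size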
# Rap guanine nucleotide exchange factor 3 (Homo sapiens), sequence (O95398 whole entry, looked up): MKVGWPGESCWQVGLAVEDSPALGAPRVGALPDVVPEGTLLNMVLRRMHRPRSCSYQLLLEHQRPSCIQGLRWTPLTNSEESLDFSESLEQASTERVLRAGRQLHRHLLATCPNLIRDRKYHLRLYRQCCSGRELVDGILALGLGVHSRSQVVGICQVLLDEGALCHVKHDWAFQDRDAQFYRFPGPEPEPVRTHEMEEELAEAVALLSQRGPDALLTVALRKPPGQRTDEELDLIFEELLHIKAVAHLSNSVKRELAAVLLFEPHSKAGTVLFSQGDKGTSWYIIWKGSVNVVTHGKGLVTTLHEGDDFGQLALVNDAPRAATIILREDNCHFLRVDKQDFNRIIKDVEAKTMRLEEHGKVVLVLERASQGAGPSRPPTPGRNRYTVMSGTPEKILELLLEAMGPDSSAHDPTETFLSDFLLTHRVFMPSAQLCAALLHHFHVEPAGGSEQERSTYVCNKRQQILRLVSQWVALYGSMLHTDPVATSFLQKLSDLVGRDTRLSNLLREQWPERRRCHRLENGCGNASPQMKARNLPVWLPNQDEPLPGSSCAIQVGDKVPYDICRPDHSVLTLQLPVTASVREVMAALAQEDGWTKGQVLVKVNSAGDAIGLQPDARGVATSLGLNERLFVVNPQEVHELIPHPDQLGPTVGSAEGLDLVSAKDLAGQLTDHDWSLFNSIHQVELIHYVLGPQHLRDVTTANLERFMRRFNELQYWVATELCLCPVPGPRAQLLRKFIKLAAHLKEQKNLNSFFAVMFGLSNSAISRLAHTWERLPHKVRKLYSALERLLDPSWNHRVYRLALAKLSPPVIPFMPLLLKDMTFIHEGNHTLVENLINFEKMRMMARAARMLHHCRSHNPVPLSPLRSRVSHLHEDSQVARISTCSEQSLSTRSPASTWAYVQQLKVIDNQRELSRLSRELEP
# [14] = target: Rap guanine nucleotide exchange factor 4 (Homo sapiens) (UniProt Q8WZA2); assay: Confirmatory qHTS for agonist of cAMP-regulated guanine nucleotide exchange factor 4 (EPAC2) (AID 1645884); conditions: EPAC2 GEF activity, Rap1B-BODIPY-GDP fluorescence; series mostly up to 154 µM;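 also: nucleotide exchange releases bodipy-GDP from Rap1 and this lowers its fluorescence; % is scaled to controls: 0 for no effect and ±100 for the full control effect; nearly all actives have a fitted effect of over 65% in size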
# Rap guanine nucleotide exchange factor 4 (Homo sapiens), sequence (Q8WZA2 whole entry, looked up): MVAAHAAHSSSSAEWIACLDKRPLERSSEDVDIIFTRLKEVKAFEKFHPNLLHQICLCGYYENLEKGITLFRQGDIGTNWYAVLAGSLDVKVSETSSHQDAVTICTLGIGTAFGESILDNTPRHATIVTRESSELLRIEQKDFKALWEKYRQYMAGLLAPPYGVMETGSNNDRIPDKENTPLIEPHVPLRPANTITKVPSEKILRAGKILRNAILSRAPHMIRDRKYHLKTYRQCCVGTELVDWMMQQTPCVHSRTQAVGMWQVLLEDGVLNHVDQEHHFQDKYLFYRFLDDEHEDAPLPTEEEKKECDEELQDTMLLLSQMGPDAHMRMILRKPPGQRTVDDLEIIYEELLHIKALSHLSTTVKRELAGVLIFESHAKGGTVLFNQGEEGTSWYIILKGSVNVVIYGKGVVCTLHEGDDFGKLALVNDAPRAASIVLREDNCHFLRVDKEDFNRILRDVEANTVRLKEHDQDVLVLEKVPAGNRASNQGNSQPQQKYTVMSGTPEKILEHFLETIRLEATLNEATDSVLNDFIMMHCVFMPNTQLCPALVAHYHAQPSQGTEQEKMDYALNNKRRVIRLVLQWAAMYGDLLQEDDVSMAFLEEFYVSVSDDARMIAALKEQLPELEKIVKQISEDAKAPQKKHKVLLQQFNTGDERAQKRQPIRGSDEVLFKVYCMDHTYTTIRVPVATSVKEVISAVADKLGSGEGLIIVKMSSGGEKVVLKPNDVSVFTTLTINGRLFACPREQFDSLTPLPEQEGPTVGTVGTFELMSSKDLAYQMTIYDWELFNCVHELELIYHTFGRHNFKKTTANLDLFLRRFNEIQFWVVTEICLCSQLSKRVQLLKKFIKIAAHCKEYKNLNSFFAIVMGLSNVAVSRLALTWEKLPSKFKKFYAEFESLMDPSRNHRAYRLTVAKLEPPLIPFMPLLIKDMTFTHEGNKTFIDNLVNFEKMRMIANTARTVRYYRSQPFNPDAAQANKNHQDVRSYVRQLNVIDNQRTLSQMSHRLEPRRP
# [15] = target: Rap guanine nucleotide exchange factor 4 (Homo sapiens) (UniProt Q8WZA2); assay: Confirmatory qHTS for antagonist of cAMP-regulated guanine nucleotide exchange factor 4 (EPAC2) (AID 1645885); conditions: EPAC2 Rap1B-BODIPY-GDP exchange fluorescence, biochemical; series mostly up to 114 µM; also: nearly all actives have a fitted effect of over 25% in size; also: potency is read from the fitted curve at half-maximal effect
# [16] = target: Ubiquitin carboxyl-terminal hydrolase 1 (Homo sapiens) (UniProt O94782); assay: Inhibitors of USP1/UAF1: Pilot qHTS (AID 504865); conditions: purified USP1/UAF1, Ub-rhodamine cleavage fluorescence; series mostly up to 54.9 µM; also: nearly all actives have a fitted effect of over 35% in size; also: potency is read from the fitted curve at half-maximal effect
# Ubiquitin carboxyl-terminal hydrolase 1 (Homo sapiens), sequence (O94782 whole entry, looked up): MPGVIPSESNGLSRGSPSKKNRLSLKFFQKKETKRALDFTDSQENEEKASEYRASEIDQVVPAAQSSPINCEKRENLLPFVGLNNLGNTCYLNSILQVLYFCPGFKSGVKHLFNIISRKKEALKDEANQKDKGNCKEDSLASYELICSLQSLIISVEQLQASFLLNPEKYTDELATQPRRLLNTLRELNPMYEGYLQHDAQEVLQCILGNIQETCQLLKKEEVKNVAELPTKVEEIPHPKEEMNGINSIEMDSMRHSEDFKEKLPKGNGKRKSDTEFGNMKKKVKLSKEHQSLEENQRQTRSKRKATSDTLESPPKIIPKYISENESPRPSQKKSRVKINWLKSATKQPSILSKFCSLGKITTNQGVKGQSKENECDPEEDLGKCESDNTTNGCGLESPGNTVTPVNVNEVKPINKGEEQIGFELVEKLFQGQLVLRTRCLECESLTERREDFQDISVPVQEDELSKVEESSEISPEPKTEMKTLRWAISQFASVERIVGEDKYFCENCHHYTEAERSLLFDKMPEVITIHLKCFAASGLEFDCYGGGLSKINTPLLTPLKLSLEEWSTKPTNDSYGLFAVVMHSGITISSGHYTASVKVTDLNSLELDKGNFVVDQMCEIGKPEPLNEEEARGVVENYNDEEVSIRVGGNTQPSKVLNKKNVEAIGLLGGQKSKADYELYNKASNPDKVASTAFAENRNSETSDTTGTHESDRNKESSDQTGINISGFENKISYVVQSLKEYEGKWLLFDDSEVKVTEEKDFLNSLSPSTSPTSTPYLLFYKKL
# In short: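 USP1/UAF1 complex at 1 nM preincubated 15 min at room temperature with compound, then Ub-Rho substrate added at 150 nM final. Fluorescence (480/540 nm) read kinetically in 50 mM HEPES pH 7.8, 0.5 mM EDTA, 1 mM TCEP, 0.1 mg/ml BSA, 0.01% Tween-20.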
# [17] = measured here: cell count channel max response
# [18] = measured here: lipid channel max response
Compound,Potency [1],"activity change, negative = inhibition [2]",Potency [3],"activity change, negative = inhibition [4]","activity, negative = inhibition [5]",Potency [6],Potency [7],Potency [8],Potency [9],Potency [10],outcome [11],"activity change, negative = inhibition [12]","max response [12, 17] [%]","max response [12, 18] [%]",Potency [13],Potency [14],Potency [15],Potency [16]
COc1ccc2[nH]cc(CCNc3ncnc4ccc(-c5ccccc5C#N)cc34)c2c1,> 11.4 µM (inactive),-21.6% (inactive),3.98 µM (active),29.2% (inactive),-19.5% (inactive),> 46 µM (inactive),> 46 µM (inactive),inactive,2 µM (active),inactive,inactive,4.54% (inactive),-13.6,-10.8,inactive,inactive,inactive,–
O=c1c(O)c(-c2ccc(O)c(O)c2)oc2c(OC3OC(CO)C(O)C(O)C3O)c(O)cc(O)c12 (configuration not stated),–,–,–,–,–,–,–,–,–,inactive,inactive,0.918% (inactive),-2.75,7.27,inactive,inactive,inactive,inactive
C=CC(C1=CC(=O)C(OC)=CC1=O)c1ccccc1 (configuration not stated),–,–,–,–,–,–,–,–,20 µM (active),inactive,inactive,-14.6% (inactive),-0.41,-12.3,inactive,inactive,31.2 µM (active),56.2 µM (active)
COc1ccc(C(=O)O)c(O)c1OC,–,–,–,–,–,–,–,–,inactive,–,inactive,7.29% (inactive),8.57,18.5,inactive,inactive,inactive,inactive
COc1ccc2c(c1)[C@@]1(C)CCC[C@](C)(CO)C1CC2 (some centres not stated),–,–,–,–,–,–,–,–,10 µM (active),inactive,–,8.34% (inactive),17.7,28.8,inactive,inactive,39.3 µM (active),–
COc1cccc(-c2cncnc2NCc2ccc(OC)cc2OC)c1,> 11.4 µM (inactive),-7.15% (inactive),3.98 µM (active),-10.1% (inactive),-6.14% (inactive),> 46 µM (inactive),> 46 µM (inactive),inactive,0.501 µM (active),inactive,inactive,7.71% (inactive),3.12,8.96,inactive,inactive,44.1 µM (active),–
O=C(O)c1cc(O)c2c(c1)C(=O)c1cc(O)cc(O)c1C2=O,–,–,–,–,–,–,–,–,–,inactive,–,8.22% (inactive),22.4,36.4,inactive,inactive,inactive,56.2 µM (active)
COc1ccc2c(c1)OCc1c-2oc2cc(OC)ccc12,–,–,–,–,–,–,–,–,–,inactive,–,8.22% (inactive),-1.79,8.38,inactive,inactive,inactive,–
COC(=O)CCCOc1ccc(Cl)cc1Cl,–,–,–,–,–,–,–,–,inactive,–,inactive,5.51% (inactive),14,23,inactive,inactive,–,inactive
N#C/C(=C\c1ccc(O)c(O)c1)C(=O)NCCCCc1ccccc1,–,–,–,–,–,> 46 µM (inactive),> 46 µM (inactive),–,–,–,–,-2.23% (inactive),21.1,17.3,inactive,inactive,–,35.5 µM (active)
CC(=O)OC1CC2C(C)(C)CCC(=O)[C@@]2(C)C2CC[C@@]3(C)C(c4ccoc4)OC(=O)C4OC43[C@]12C (some centres not stated),–,–,–,–,–,–,–,–,inactive,–,inactive,2.56% (inactive),0.203,3.26,inactive,inactive,inactive,inactive
CN(Cc1ccco1)c1nc(-c2ccccc2Cl)nc2ccccc12,–,16.9% (inactive),–,-23.4% (inactive),21.7% (inactive),> 46 µM (inactive),> 46 µM (inactive),inactive,–,–,inactive,11.9% (inactive),14.1,24.3,inactive,inactive,–,–
COC(=O)c1c(OC)cc2c(c1C)Oc1c(Cl)c(O)c(Cl)c(C)c1C(=O)O2,–,–,–,–,–,–,–,–,1.58 µM (active),inactive,inactive,6.08% (inactive),-4.22,-5.08,inactive,inactive,8.79 µM (active),56.2 µM (active)
O=C1CC[C@@]23/C=C/C(=O)NCCCCNCCCNC(=O)/C=C/c4ccc(c2c4)OC3C1 (some centres not stated),–,–,–,–,–,–,–,–,–,inactive,inactive,2.57% (inactive),7.49,1.79,inactive,inactive,inactive,inactive
CC(=O)Oc1ccc2c(c1C(C)C)CCC1C(C)(C)CCC[C@@]21C (some centres not stated),–,–,–,–,–,–,–,–,–,inactive,inactive,2.03% (inactive),13.7,20.3,inactive,inactive,inactive,–
CCOC(=O)c1c(C)cc(OC)cc1O,–,–,–,–,–,–,–,–,–,inactive,inactive,-10.6% (inactive),3.28,-5.56,inactive,inactive,–,inactive
